Compound activity: PubChem BioAssay, National Center for Advancing Translational Sciences (NCATS)
Shown are actives, neighbours in structure and some others; about 3.7% of the full set was active somewhere.
BRCA1 expr up: activators of BRCA1 expression | MCF7-BRCA1-FFLuc reporter, luminescence, 48 h; response scale: scaled: vehicle 0%, 10 µM genistein 100% | Potency, µM (top dose mostly 46.1 µM), for the others: top-dose activation, usual class: activators | actives 1.1% (n = 380,000); note: potency is the fitted concentration of half-maximal effect; nearly all actives have a fitted effect of over 80% in size
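Compounds are tested at multiple concentrations on MCF7 BRCA1-luciferase reporter cells seeded at 2000 per well; after 48 h, a single luminescence end-point is taken and curves fitted to the normalized data.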
PTHR1 ag: PTHR1 (human) receptor agonism. Q03431. HEK293 GP2 PTHR1 cells, GloSensor cAMP luminescence, 1 h. Potency, µM (top dose mostly 115 µM), for inactives: top-dose activation, actives largely listed as activators. actives 0.075% (n = 410,000); note: potency is the fitted concentration of half-maximal effect; nearly all actives have a fitted effect of over 55% in size
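HEK-293-derived GP2 cells expressing PTHR1 and a GloSensor cAMP reporter, 3,000/well, plated overnight, given luciferin plus IBMX (each 0.5 mM as added) for 1 h at 37 °C, then compound for 1 h at 37 °C. Luminescence was read after 15 min at room temperature.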
B2AR arrestin: recruits beta-arrestin to the human beta2-adrenergic receptor | P07550 | beta-arrestin recruitment to beta2AR, cell-based reporter | actives 0.02% (n = 330,000) | Potency, µM (series often up to 46.1 µM), inactives show at the top dose activation, usual class: activators;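 note: potency is the fitted concentration of half-maximal effect; 0% = DMSO controls and full agonism = EC100 isoproterenol or metaproterenol; nearly all actives have a fitted effect of over 65% in size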
DRD3 agonist: activates the human D3 dopamine receptor | P35462 | max activation, % | AID 652048 | D3R DiscoveRx beta-arrestin cells, luminescence, 90 min | actives 0.58% (n = 410,000); in the data active = max activation above about 30%; note: 0% is about no effect
Target sequence (P35462 whole entry, looked up): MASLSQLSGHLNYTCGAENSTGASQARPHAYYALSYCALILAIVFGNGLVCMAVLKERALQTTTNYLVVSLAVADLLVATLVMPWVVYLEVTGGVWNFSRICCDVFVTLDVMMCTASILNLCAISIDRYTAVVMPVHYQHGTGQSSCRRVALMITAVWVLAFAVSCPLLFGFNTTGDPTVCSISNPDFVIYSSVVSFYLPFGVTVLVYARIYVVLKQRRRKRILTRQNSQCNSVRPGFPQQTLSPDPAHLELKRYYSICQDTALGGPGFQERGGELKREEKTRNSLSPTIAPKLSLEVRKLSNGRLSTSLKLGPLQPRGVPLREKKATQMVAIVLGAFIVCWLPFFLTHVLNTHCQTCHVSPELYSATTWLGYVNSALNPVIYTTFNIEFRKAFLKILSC
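Agonist-mode cell screen: cells plated at 1500/well and incubated overnight at 37 °C, then exposed to library compounds for 90 min at 37 °C. Detection reagent was added for 30–60 min at room temperature, and luminescence was read.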
DRD3 antagonist: blocks the human D3 dopamine receptor; P35462; D3R cells, DiscoveRx beta-arrestin luminescence, antagonist mode; stronger effect = lower value; max response, negative = inhibition, %; actives 2.5% (n = 360,000); in the data active = max response below about -50%; inconclusive = no clear call, values can overlap the other calls; note: % is set by controls: 0 for no effect and ±100 for the full control effect
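Cells expressing the human receptor were seeded at 1500 cells/well, incubated overnight at 37 degrees C in 5% CO2, then exposed to library compounds with dopamine controls for 90 minutes at 37 degrees C before luminescent detection.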
RGS4 inhibitor: human RGS4 inhibition | P49798 | actives 0.039% (n = 390,000) | Transcreener GDP fluorescence polarization, RGS4-accelerated GTP hydrolysis | Potency, µM (series often up to 114 µM), for inactives: top-dose activity change, negative = inhibition, usual class: inhibitors | AID 504845; note: potency is the fitted concentration of half-maximal effect; % is set by controls: 0 for no effect and ±100 for the full control effect; nearly all actives have a fitted effect of over 75% in size
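MLSMR compounds (23 nl, pin-transferred) preincubated 10 min at room temperature with a 500nM (2x) first reagent, then RGS4 at 900nM (2x) plus Transcreener GDP mix added; fluorescence polarization (620/688 nm) read before and after 90 min at 30 °C.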
* marks the source's active call; other numbers are inactive results; i = inactive; ? = inconclusive; nt = no result shown; [ ] = dose if it differs, or a comment. Unless noted, calls come from the whole dose curve; as a rule, active = well fitted curve in the direction sought with a large enough effect; inconclusive = small, poorly fitted or top-dose-only effect, or another doubt; inactive = no such curve, though single readings can be large; an effect the other way counts as inactive or inconclusive.

SMILES | BRCA1 expr up | PTHR1 ag | B2AR arrestin | DRD3 agonist | DRD3 antagonist | RGS4 inhibitor
Cc1oc(-c2ccccc2)nc1CNC(=O)NC1CCCCC1 | nt | -21.8% | nt | 2.3 | nt | 8.1%
Cc1nc(N2CCC(C)CC2)c2c(C)c(C(=O)Nc3ccccc3C(F)(F)F)sc2n1 | -16.0% | -12.0% | 0.1% | 31.3* | 77.4 | -4.8%
CCCCCCCC/C=C\CCCCCCCCOC[C@H](COP(=O)([O-])OCC[N+](C)(C)C)OC(C)=O | nt | nt | nt | nt | nt | i
Cc1ccc2cc(CN(CCCO)S(=O)(=O)c3cccc4nsnc34)c(=O)[nH]c2c1 | -12.8% | -0.1%[57.5 µM] | -0.2% | -3.7 | 22.1 | 10.8%
Cc1ccc(S(=O)(=O)N2CCN(C(=O)c3cc(-c4ccc(Br)cc4)n[nH]3)CC2)c(C)c1 | nt | -23.6% | nt | 11.1 | nt | 4.2%
Cc1ccc(S(=O)(=O)CCC(=O)OCC(=O)c2c[nH]c3ccccc23)cc1 | -16.5% | i | -0.2% | 32.9* | -13.3 | -48.9%
COCCCn1c(SCc2cccc(C(F)(F)F)c2)nc2cc(OC)c(OC)cc2c1=N | -0.1%[1.84 µM] | 7.4% | -1.0% | -7.3 | 40.5 | 36.3%
O=C(NNC(=O)c1c(O)c2ccccc2[nH]c1=O)c1ccccc1Br | -4.7% | i | 0.0% | 0.0 | 5.4 | 9.6%
C=CCc1c(Cl)nc(C)nc1NCc1ccccc1 | 2.9% | -22.5% | -0.1% | 5.5 | 9.0 | 3.4%
OC(c1cccc(Cl)c1)c1nc(-c2ccoc2)cs1 (stereo not given) | 1.5% | i | nt | -11.5 | -22.1 | nt
COc1ccc(NC(=O)N2CCC(CN3CCCC3)CC2)c(OC)c1 | nt | i | nt | -4.7 | nt | -12.2%
O=C(Nc1sc(-c2ccccc2)cc1C(=O)O)c1ccccc1 | 11.2µM* | -90.1% | 0.4% | -14.8 | ? | -1.6%[11.4 µM]
Cc1c(C(=O)OCCN2CCCCC2)oc2ccccc12 | 1.2% | i | 0.2% | -4.4 | -61.2* | 15.7%
O=[N+]([O-])c1cccc2nc3ccccc3c(NCCCn3ccnc3[N+](=O)[O-])c12 | -86.1% | i | nt | -14.9 | ? | -7.1%
O=C(CNC(=O)c1cnccc1C(F)(F)F)c1cccc(Cl)c1 | 23.9% | -9.0% | -0.1% | -9.0 | -2.6 | -20.0%
Cc1ccc(N2C(=O)CSC2c2cccs2)cc1 (stereo not given) | 1.3% | i | -0.3% | 12.1 | -56.8* | 12.1%
O=C(CNCc1ccccn1)Nc1ccc([N+](=O)[O-])cc1C(=O)Nc1ccccc1F | -13.8% | i | 0.1% | 26.8 | 8.3 | -13.6%
CCC[C@@H]1C[C@@H](C(=O)N[C@@H]([C@H]2O[C@H](SC)[C@H](OP(=O)(O)O)[C@@H](O)[C@H]2O)[C@H](C)Cl)N(C)C1 | nt | nt | nt | -1.0 | nt | nt
CCOC(=O)c1nnn(-c2nonc2N)c1CSc1nnc(N)s1 | -10.2% | i | 0.0% | 1.1 | 13.1 | 6.2%
CCCCCCCCCCCCCCCC(=O)OC[C@H](O)[C@H]1OC(=O)C(O)=C1O | nt | nt | nt | -15.1 | nt | nt
O=C(Oc1c(-c2ccccc2)c(=O)n2c3c(cccc13)CC2)c1ccco1 | 0.0% | i | 0.2% | 49.1* | 70.9 | -16.2%
Cc1ccc(-c2cc(C(=O)N3CCN(c4ccccc4O)CC3)c3ccccc3n2)o1 | 4.47µM* | -17.8% | 0.3% | 21.6 | 56.3 | -18.7%
COc1cc([C@@H]2c3cc4c(cc3C(O[C@@H]3O[C@@H]5COC(c6cccs6)O[C@H]5[C@H](O)[C@H]3O)C3COC(=O)[C@@H]32)OCO4)cc(OC)c1O (stereo not given in full) | nt | nt | nt | 4.2 | nt | nt
Cc1ccc(Cl)c(OCCN2CCCC(C)C2)c1 (stereo not given) | -4.3% | i | -1.1% | -8.2 | -68.3* | 8.9%
CN(Cc1nccn1C)C(=O)c1ccc2nc(Cc3ccccc3F)oc2c1 | 12.6µM* | -0.8% | -1.1% | 2.2 | 10.2 | -11.9%
O=C(CNC(=S)N(CCCN1CCOCC1)Cc1cccs1)NCc1ccccc1Cl | -2.8% | -23.4% | 0.3% | 0.3 | -58.5* | -22.5%
CCN1CCN(CCCNC(=O)c2csc3c2CCCCC3)CC1 | 6.0% | i | 0.3% | -4.4 | -54.1* | 18.3%
